Shown are actives, neighbours in structure and some others; about 5.9% of the full set was active somewhere.
ATXN2 expr inh: inhibitors of ATXN2 expression | Potency, µM (series often up to 57 µM), for the others: at the highest dose activity change, negative = inhibition, hits mostly inhibitors | AID 1745845 | HEK-293 ATXN2-luciferase reporter, luminescence, 24 h | 360,000 compounds, 0.72% hits; further: on the % scale 0 is the no-effect control and ±100 the full control effect; nearly all actives have a fitted effect of over 55% in size
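ATXN2-luciferase reporter cells (luciferase flanked by upstream and downstream ATXN2 gene portions) were treated 24 h at 37 °C with compounds at up to 57 uM. SteadyGlo luminescence gave expression; GF-AFC fluorescence gave viability.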
KB-V1 MDR tox: kills drug-selected multidrug resistant KB-V1 cells; KB-V1 MDR cells viability, CellTiter-Glo, 72 h; Potency, µM (highest dose often 46.1 µM), usual class: cytotoxic; 400,000 compounds, 3.4% hits; further: on the % scale 0 is the no-effect control and ±100 the full control effect; nearly all actives have a fitted effect of over 60% in size
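In this primary screen, KB-V1 cells overexpressing P-gp are incubated with library compounds (lowest to highest concentration) for 72 h at 37 degrees C before a luminescent ATP viability read.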
TGFb SMAD3 inh: inhibitors of TGF-b signaling; HepG2 CAGA-GFP TGF-b/SMAD3 reporter, GFP fluorescence, 18 h; TGF-beta stimulated, 500 pg/mL final; Potency, µM (top dose mostly 46.1 µM), inactives show at the top dose activity, negative = inhibition, actives largely listed as inhibitors; 410,000 compounds, 1.2% hits; further: on the % scale 0 is the no-effect control and ±100 the full control effect; nearly all actives have a fitted effect of over 65% in size
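Cell-based qHTS in HEPG2 carrying a CAGA-GFP Smad reporter; compounds added before 500 pg/mL final TGF-beta, 18 h incubation at 37 degrees C, GFP fluorescence quantified per cell by imaging cytometry.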
KB-3-1 cytotox: kills parental KB-3-1 adenocarcinoma cells | KB-3-1 viability, CellTiter-Glo ATP luminescence, 72 h | Potency, µM (series often up to 46.1 µM), actives largely listed as cytotoxic | 400,000 compounds, 1.4% hits | AID 1347075; further: on the % scale 0 is the no-effect control and ±100 the full control effect; nearly all actives have a fitted effect of over 60% in size
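Luminescent ATP read-out (CellTiter-Glo) measures survival of drug-naive KB-3-1 cells after 72 h compound exposure at 37 °C. Titration series was screened from lowest to highest concentration, with DMSO vehicle plates as background controls.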
ATXN viability: reduces viability in counter-screen for ATXN expression inhibitors; S2 cells (HEK-293 line with an ATXN2-luciferase reporter) viability, CellTiter-Fluor protease fluorescence, 24 h; Potency, µM (highest dose often 56.7 µM), usual class: cytotoxic; 400,000 compounds, 0.49% hits; AID 651635; further: nearly all actives have a fitted effect of over 40% in size
HepG2 tox: counter-screen for TGF-b inhibitors: cytotoxicity in HepG2 cells; HepG2 CAGA-GFP viability, ATP luminescence, 18 h; Potency, µM (doses to about 46.1 µM), for the others: at the highest dose activity change, negative = cytotoxicity, usual class: cytotoxic; 410,000 compounds, 0.76% hits; AID 588856
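CellTiter-Glo luminescence gave cytotoxicity after 18 hours at 37 degrees C. The cells were HepG2 CAGA-GFP in 1% FBS DMEM, stimulated with 500 pg/mL TGF-beta after compound addition. %Activity was normalised to no-cell wells (complete cell-killing) and DMSO (no toxicity), and curves were fitted and classified.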
An asterisk follows results filed as active; i = inactive; u = inconclusive; x = not tested or not shown; ! = not confirmed by another sample. The call rests on the fitted dose curve; in most records, active means well fitted curve in the direction sought with a large enough effect; inconclusive means small, poorly fitted or top-dose-only effect, or another doubt; inactive means no such curve, though single readings can be large; an effect the other way counts as inactive or inconclusive. Potency means the concentration at half of the fitted maximal effect.

SMILES	ATXN2 expr inh	KB-V1 MDR tox	TGFb SMAD3 inh	KB-3-1 cytotox	ATXN viability	HepG2 tox
CCCOc1cccc(OCCSc2nc(C)cc(=O)[nH]2)c1	39.2%	u	-5.0%	i	i	-3.0%
C=CCOC(=O)C(C#N)c1nc2ccccc2nc1N1CCN(Cc2ccc3c(c2)OCO3)CC1 (centres undefined)	3.4%	23.1µM*	3.6%	i	i	-1.9%
CCCn1cc(S(=O)(=O)c2cccc(Cl)c2)c(=O)c2cc(F)c(N3CCOCC3)cc21	x	x	u	x	x	-1.9%
CC(C)n1c(NCc2ccccc2O)nc2ccccc21	-0.2%	i	-14.7%	i	i	-18.1%
COc1cccc(CNC(=O)c2ccc3oc(=O)n(Cc4ccccc4)c3c2)c1	-13.3%	i	-25.2%	i	u	0.6%
CCCCOc1ccc(Cn2c(=O)sc3ccccc32)cc1OC	0.4%	u	-2.9%	i	i	-17.2%
CCCCOC(=O)c1cc(=O)[nH]c2ccccc12	14.1%	5.8µM*	-7.5%	i	i	-30.7%
COc1ccc(NC(=O)C(=O)N/N=C\c2ccc(CNC(=O)C(=O)Nc3ccc(C)c(C)c3)o2)c(OC)c1	-12.8%	u	-7.7%	13µM*	u	-27.5%
O=c1[nH]c(SCc2c(F)cccc2Cl)nc2c1CCC2	-4.9%	i	14.0%	i	i	12.8%
CC(O)(c1cccc(F)c1)c1nc(-c2cc3ccccc3o2)cs1 (centres undefined)	6.9%	i	u	i	u	-33.6%
C#Cc1cccc(Nc2ncnc3cc(OCCOC)c(OCCO)cc23)c1	-28.0%	x	x	x	x	x
C=CCc1cccc(CNc2nc3ccccc3n2C(C)C)c1O	31.6µM*	u	12.6µM*	i	u	-43.7%
Cc1c(C(=O)N2CCCC(C)C2)sc2ncnc(NCCN3CCCCC3)c12 (centres undefined)	x	x	x	x	i	x
COc1ccc(Cl)cc1C(=O)CSc1nnnn1C1CCCC1	15.3%	u	-22.5%	i	i	-20.1%
O=C(/C=C/c1ccco1)NC(=S)Nc1ccc(O)c(-c2nc3ccccc3s2)c1	u	u	-17.9%	5.8µM*	u	-31.4%
COc1ccc(/C(O)=C/C(=O)C(=O)Nc2c(C)n(C)n(-c3ccccc3)c2=O)cc1	3.2%	16.4µM*	-0.6%	i	i	-3.2%
Cn1nccc1C(=O)N/N=C/c1c(O)ccc2ccccc12	u	u	-9.1%	7.31µM*	i	-6.9%
CC1C/C(=C\c2cccnc2)C(=O)/C(=C/c2cccnc2)C1 (centres undefined)	u	u	u	u	x	15.8µM*
COc1cccc(C(C)(O)c2nc(-c3ccc(N(C)C)cc3)cs2)c1 (centres undefined)	2.1%	i	u	u	i	-13.2%
COc1cccc(N2C(=O)CSC23C(=O)N(CC(=O)Nc2cc(C)ccc2C)c2ccccc23)c1 (centres undefined)	7.8%	i	-4.3%	i	u	-6.2%
CCC(C)N(C(=O)CSc1nc(C)nc2ccccc12)C1CCS(=O)(=O)C1 (centres undefined)	5.0%	i	-20.6%	i	u	1.2%
CCC1(c2ccccc2)NC(=O)N(CC(=O)N2CCc3ccccc32)C1=O (centres undefined)	-21.6%	11.6µM*	u	i	u	3.8%
COc1ccc(S(=O)(=O)Oc2ccc3ccccc3c2)cc1	31.7%	16.4µM*	0.6%	u	i	-15.0%
COC(=O)c1c(NC(=O)CCCOc2ccc(C(C)(C)C)cc2)sc2c1C(C(=O)OC)CC2 (centres undefined)	x	x	-26.2%	x	x	-26.3%
COC(=O)c1c(NC(=O)CN2CCC3(O)CCCCC3C2c2ccc(F)cc2)sc(C)c1C (centres undefined)	3.4%	16.4µM*	3.0%	i	i	-7.4%
SMILES	ATXN2 expr inh	KB-V1 MDR tox	TGFb SMAD3 inh	KB-3-1 cytotox	ATXN viability	HepG2 tox
COc1cc(C)ccc1S(=O)(=O)NC(=O)Cn1nnc(COc2ccc3c(c2)CCCC3)c1C	19.0%	u	23.5%	i	i	4.5%
Cc1ccnc(NC(=S)NC(=O)/C=C/c2ccco2)c1	27.0%	8.2µM*	-10.3%	10.3µM*	i	-2.5%
CC(CCc1ccccc1)NC(=O)c1cccc(F)c1 (centres undefined)	1.9%	u	11.2µM*	i	i	-44.4%
O=C(NCc1ccccn1)c1cc(-c2ccc(Cl)cc2)oc1C(F)(F)F	-37.6%	u	11.2µM*	i	u	-99.5%
CC(=Nc1ccccc1)C1=C(O)C(Cc2ccc(F)cc2)NC1=O (centres undefined)	x	u	-17.1%	1.84µM*	u	-28.8%
O=S(=O)(c1cccc(F)c1)N1CCN(c2nc(-c3cccs3)nc3ccccc23)CC1	x	i	-9.5%	i	x	8.0%
CCCCCCN1C[C@@H](n2cc(C3CC3)nn2)[C@H](O)C[C@@H]1c1ccc(OC)cc1	u	u	u	i	20µM*	-7.1%
Cc1cc(C(=O)OCC(=O)NCc2ccco2)c(C)n1-c1ccc(F)cc1	-0.4%	1.3µM*	u	u	i	-4.1%
O=C(COc1ccc(F)cc1)Nc1nc(-c2ccccn2)cs1	u	5.8µM*	u	u	u	-0.9%
O=C(Nc1ccc(SC(F)F)cc1)c1cc(-c2ccc3c(c2)OCCO3)on1	6.1%	i	u	i	i	-25.2%
O=C(Nc1ccc(F)cc1)Nc1nnc(-c2ccncc2)s1	-8.7%	i	u	i	u	-25.9%
O=C(Cn1ncc2c3ccccc3n(Cc3ccccc3F)c2c1=O)N1CCCCCC1	6.4%	u	1.2%	i	i	2.2%
O=c1c2ccccc2nc(-c2cccs2)n1-c1cccc2ccccc12	-10.4%	23.1µM*	-9.7%	u	u	-5.6%
Cc1nn(C)c(C(=O)NC(=S)Nc2ccccc2Br)c1Cl	34.2%	i	-8.7%	u	i	-28.0%
c1c2c(cc3sc(N4CCOCC4)nc13)OCCO2	6.31µM*	20.6µM*	0.0%	u	i	-58.4%
